Data published in PubChem BioAssay (NCI).
This is part of a sample that, as a whole, favours compounds with a hit. Of some 83,000 tested, about 20% had one in any assay.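 Values shown are percent growth following 48 h exposure of cells in 96-well plates to a single concentration of compound; below 10 was considered active.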 Unmarked numbers belong to inactive results. The source made the active and inactive calls.

How the values were obtained:
Experiment in all cases: NCI-60 one-dose screen, 48 h (100 = growth as untreated, 0 = no growth, -100 = all killed)
Details in all cases: 10 µM unless noted
[1] = test system: RPMI-8226 leukemia
[2] = test system: OVCAR-8 ovarian
[3] = test system: OVCAR-5 ovarian
[4] = test system: OVCAR-4 ovarian
[5] = test system: SK-OV-3 ovarian
[6] = test system: OVCAR-3 ovarian
[7] = test system: HS 578T breast
[8] = test system: NCI/ADR-RES ovarian
[9] = test system: T-47D breast
[10] = test system: BT-549 breast
[11] = test system: MDA-MB-435 melanoma
[12] = test system: SW-620 colon
[13] = test system: MCF7 breast
[14] = test system: HCT-116 colon
[15] = test system: HCC-2998 colon
[16] = test system: KM12 colon
[17] = test system: IGROV1 ovarian

Structure (SMILES)	growth [1]	growth [2]	growth [3]	growth [4]	growth [5]	growth [6]	growth [7]	growth [8]	growth [9]	growth [10]	growth [11]	growth [12]	growth [13]	growth [14]	growth [15]	growth [16]	growth [17]
COc1ccc(/C=C2\CS(=O)(=O)C/C(=C\c3ccc(OC)cc3)C2=O)cc1	-41.2% (active)	-44.8% (active)	-20.2% (active)	12.3%	25.4%	-66.2% (active)	48%	10.5%	14.6%	-38.6% (active)	-28.8% (active)	0.757% (active)	-15% (active)	-83.2% (active)	-98% (active)	-93.2% (active)	
CC1(C)N=C(N)N=C(N)N1c1ccc(OCC(=O)Nc2ccccc2)c(Cl)c1	34.5%	21.9%	49%	46.1%	57.3%	56.7%	97.7%	102%	70%	40.6%	25.2%	33%	28.4%	19.2%	29.5%	18.1%	
Nc1nc2ccc(CNc3ccc(C(=O)NC(CC(=O)O)C(=O)O)cc3)cc2c(=O)[nH]1 (centres undefined)	44.3%	13.1%	52.2%	65.6%	76.8%	58.2%	97.5%	33%	84.7%	74.3%	40.4%	31.8%	27.2%	16.8%	45.1%	29.8%	
CC1(C)N=C(N)N=C(N)N1c1cccc(CCCCc2ccccc2)c1	-50% (active)	0.546% (active)	38.5%	7.12% (active)	30.3%	-16.8% (active)	66.5%	90.3%	18.1%	-35.1% (active)	-0.215% (active)	25.3%	3.82% (active)	2.07% (active)	-9.45% (active)	-42.8% (active)	
CC1=C[S+](c2ccccc2)c2cccc3cc4ccccc4c1c23 (centres undefined)	-32.5% (active)	-9.27% (active)	-32.7% (active)	17.4%	0.639% (active)	-82.9% (active)	69.5%	27%	-51.9% (active)	-10.9% (active)	0.153% (active)	-13.4% (active)	-49.9% (active)	-87.6% (active)	-89.4% (active)	-88% (active)	
Cn1c(I)c(C#C[Si](C)(C)C)c(=O)[nH]c1=O	46.5%	-11.7% (active)	77.7%	-65% (active)	110%	-54.1% (active)	10.6%	83.3%	21.9%	40.7%	58.7%	-66.5% (active)	82.1%	-43.1% (active)	-67.1% (active)	103%	
Clc1ccc2c(c1)nnn1c3ncccc3c(Br)c21	83.2%	71.9%	101%	77.1%	51.3%	70.8%	16.7%	85.8%	60.7%	72.1%	95.2%	78.9%	64.2%	68.4%	108%	86.4%	
Cc1cn(C2CC(F)C(CO)O2)c(=O)[nH]c1=O (centres undefined)	82.5%	90.4%	94.4%	93.1%	93.1%	137%	133%	86.5%	98%	80.7%	78.2%	115%	113%	95.6%	100%	99.1%	
CC(=O)O[C@@H]1[C@@H](OC(C)=O)[C@H](OC(C)=O)CO[C@H]1Nc1cccc2ccccc12	87.9%	102%	100%	103%	105%	95.7%	96.3%	95.9%	86.6%	89.1%	102%	98.4%			94.2%	84.2%	97.9%
COc1ccc2c(c1)C(=O)/C(=C/c1cccc(OCC(=O)c3ccccc3)c1)O2	-49.6% (active)	-29.9% (active)	37.8%	-55.1% (active)	121%	-84.4% (active)	52%	65.1%	-31.7% (active)	-15.9% (active)	38%	-82.7% (active)	32%	0.433% (active)	-71.2% (active)	71.7%	
